The sample as a whole holds a higher share of hits than the screen did.
ST2 inh = IL1RL1 inhibition; inhibition, % for hits at 17 µM; 2.3% of 78,000 active; Q01638; AlphaLISA ST2-Fc/biotin-IL-33 interaction, 1 h; in the data active = inhibition above about 30%
Target sequence (Q01638 whole entry, looked up): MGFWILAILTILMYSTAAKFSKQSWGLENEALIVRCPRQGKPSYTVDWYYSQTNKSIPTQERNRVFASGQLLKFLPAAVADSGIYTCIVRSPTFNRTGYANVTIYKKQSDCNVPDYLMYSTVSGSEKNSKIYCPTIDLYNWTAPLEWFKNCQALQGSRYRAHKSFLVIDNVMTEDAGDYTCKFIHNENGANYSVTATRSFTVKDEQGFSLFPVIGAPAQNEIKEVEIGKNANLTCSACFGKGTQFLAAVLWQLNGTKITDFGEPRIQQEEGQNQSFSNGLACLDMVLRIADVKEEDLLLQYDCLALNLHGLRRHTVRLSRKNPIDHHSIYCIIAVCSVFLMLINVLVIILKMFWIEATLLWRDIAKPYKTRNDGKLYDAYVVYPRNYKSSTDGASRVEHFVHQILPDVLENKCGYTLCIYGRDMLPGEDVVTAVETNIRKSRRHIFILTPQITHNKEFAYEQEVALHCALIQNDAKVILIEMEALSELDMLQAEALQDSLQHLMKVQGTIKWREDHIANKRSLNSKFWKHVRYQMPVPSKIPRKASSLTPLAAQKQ
* marks the source's active call; other numbers are inactive results; i = inactive; ! = not active in a repeat.

SMILES	ST2 inh
COc1ccc(CN2CCN(Cc3ccc4c(c3)OCO4)CC2)c(OC)c1OC	i
CCCOCCOC(=O)C1=C(C)NC2=C(C(=O)C(C(=O)OC)C(C)C2)C1c1ccccc1C (configuration not stated)	i
CC(=O)N1c2ccccc2NC2=C(C(=O)CCC2)C1c1ccco1 (configuration not stated)	i
CCCc1cc(NCC2CNCCOC2)nc(C)n1 (configuration not stated)	i
Cc1ccc2nc(-c3ccc(C)o3)c(Nc3ccccc3)n2c1	i
CC(=O)Nc1cccc(S(=O)(=O)N2CCC(CO)(CCc3ccccc3)CC2)c1	i
COCCCn1c(=N)c(C(=O)NC2CCCCC2)cc2c(=O)n3cccc(C)c3nc21	i
Cc1ccc(C(=O)Nc2cccc([N+](=O)[O-])c2)cc1Cl	i
COc1cc(/C=C2/NC(=O)NC2=O)cc(OC)c1O	i
Cn1c(=O)c2c(nc(NCCO)n2Cc2ccccc2F)n(C)c1=O	i
COc1ccc(Cl)cc1-n1nc(C(C)C)nc1-c1ncn[nH]1	i
Cc1cccc(-n2ncc3c(NCc4ccccc4Cl)ncnc32)c1	i
CC(=O)Nc1ccc(S(N)(=O)=O)cc1	i
O=[N+]([O-])c1cc(C=Nc2ccc3oc(-c4cccc(F)c4)nc3c2)c(O)c([N+](=O)[O-])c1	i
O=C(CCS(=O)(=O)c1cccc2nsnc12)Nc1ccc(F)cc1Cl	i
COCCOc1cc(C)c2c(c1C)C[C@H]([C@H](C)C(=O)N1CCSCC1)CC2	i
COc1cccc(CN2CCCC(O)(CN3CCC(n4cnnc4)CC3)C2=O)c1 (configuration not stated)	i
Cn1c(=O)c2c(nc(NCCCO)n2Cc2ccccc2Br)n(C)c1=O	i
COc1ccc(/C=C2\SC(=O)N(c3ccc(O)cc3)C2=O)cc1	i
O=C(O)c1ccc(C(=O)NCc2ccco2)c(C(=O)O)c1	i
c1ccc2oc(CN3Cc4[nH]cnc4C[C@H]3c3nc(-c4ccc5c(c4)OCO5)no3)cc2c1	61%*
CN(Cc1nc2ccc(F)cc2[nH]1)Cc1nc(C(c2ccccc2)c2ccccc2)no1	i
Cc1ccc(C(=O)Nc2nc3ccc4sc(C)nc4c3s2)cc1	42%*
O=C(NCCOC(=O)C1COc2ccccc2O1)c1ccncc1 (configuration not stated)	i
CCCn1c(CNC(C)=O)nc2ccccc21	i
SMILES	ST2 inh
Cc1ccccc1CN1CCC(CN(CC2CCCO2)C(=O)c2ccc(N(C)C)cc2)CC1 (configuration not stated)	i
Cc1ccc(NC(=O)c2cc3c(C)nn(-c4ccccc4)c3s2)cc1[N+](=O)[O-]	36%*
CC(=O)Nc1ccc(N2CCOCC2)cc1	i
Cc1nn(CCNS(=O)(=O)NCc2ccccc2)c(C)c1Cl	i
c1ccc(CNc2nc(NC3CCCCC3)nc(N3CCOCC3)n2)cc1	i
CC(C)OCCCNC(=O)c1cnc2n(c1=O)CCS2	i
CC(=O)Nc1cc(C)c2c(=O)oc3ccccc3c2n1	i
COc1ccc(C2C(C(N)=O)=C(C)Nc3ncnn32)c(OC)c1 (configuration not stated)	i
Cc1ccc(N(CC(=O)O)S(C)(=O)=O)cc1C	i
CCN(CC)C(=O)c1ccc(Cl)c(NC(=O)C[C@@H]2C[C@@H]3C=C[C@H]2C3)c1	i
O=C(C1CC1)N1CCc2cc(S(=O)(=O)NCc3ccc4c(c3)OCO4)ccc21	36%*
O=C1CCc2nc3sc4c(c3c(=O)n2N1)CCCC4	i
CCc1nnc(NC(=O)CSc2nc(-c3cccs3)cc(C(F)(F)F)c2C#N)s1	i
COc1nccnc1NS(=O)(=O)c1ccc(NC(=O)COc2cc(C)c(Cl)c(C)c2)cc1	i
COc1ccc(CNC(=O)C2CCCN2c2nnc(N3CCCC3=O)s2)cc1OC (configuration not stated)	i
COc1cc(NC(=O)c2ccccc2Br)c(OC)cc1Cl	i
CC(C)Cn1cc(C(=O)NC2CCCC2)c2c3ccccc3n(C)c2c1=O	i
COc1ccc(O)c(C(=O)CC(=O)c2ccccc2)c1	32%*
Oc1oc(-c2ccc(Cl)cc2)nc1C=Nc1cccc(F)c1	31%*
COc1ccc(-c2ccc3c(c2)C(=O)N2CC[C@H](NC(=O)CCC(=O)O)[C@H]2C(=O)N3)cc1	46%*
O=[N+]([O-])c1cccc(/C=C/c2ccccn2)c1	37%*
NS(=O)(=O)c1ccc(NC(=O)c2ccc(-c3ccccc3)cc2)cc1	30%*
CC(C)CCNC(=O)CCS(=O)(=O)c1cccc2nonc12	60%*
COc1cc(NC(=O)c2noc3c2CCC3)cc(OC)c1OC	i
COC(=O)c1ccc(C(=O)N=c2sc3cc(F)ccc3n2C)cc1	i
SMILES	ST2 inh
O=C(Nc1ccc(Cl)c(Cl)c1)[C@@H]1C[C@@H]1c1ccccc1	i
COc1nc2ccccc2cc1-c1nc(C)ncc1C	i
CN1CCN(C(=O)CSc2c3c(nc4ccccc24)CCC3)CC1	i
C/C=C/c1ccc(OCc2ccccc2)c(OC)c1	i
Cc1nc2cc(NC(=O)c3ccc(S(=O)(=O)N(C)C)cc3)ccc2s1	i
COc1ccc(-c2cc(C[C@H]3CNCC[C@H]3CC(=O)N3CCN(C(C)=O)CC3)no2)cc1	i
C=CCOc1ccc(/C=C2\C(=O)NN(c3cccc(Br)c3)C2=O)cc1OC	34%*
CCOc1ccccc1-c1c(C#N)c(N)nc(OC)c1C#N	i
Cn1c(=O)cc(SCC(=O)NCc2cccs2)c2ccccc21	i
O=C(CCC1CCN(S(=O)(=O)c2ccc(Cl)s2)CC1)Nc1ccccc1	i
CCc1ccccc1C(=O)N1CCNCC1C(=O)N1CCOCC1 (configuration not stated)	i
CCOc1ccc(N2C(=O)S/C(=C\c3ccc(O)cc3)C2=O)cc1	i
CCC(=O)N1CCc2cc(Br)cc(S(=O)(=O)NCCN(CC)CC)c21	i
CCc1ccc(C(=O)NC(C(=O)O)C(C)C)cc1 (configuration not stated)	i
CCc1ccc(N(CC(=O)N2CCOCC2)S(=O)(=O)c2ccccc2)cc1	i

Screening data: PubChem, Paczesny and Yang Labs, IUPUI and University of Michigan
